Results as given in PubChem BioAssay (Tox21).
Records with an inconclusive call do not appear. A call without a number means that no potency is given here. Calls of active or inactive are those of the source. Calls follow the shape of the dose curve; as a rule, active = well fitted activation curve with a large enough effect in the repeat runs; inconclusive = weak or mixed curves; inactive = flat fitted curve, though single readings scatter.

Assay: A CellTox Green Cytotoxicity Assay to monitor cytotoxicity in HEK293 cells - 16 hour (AID 1224888); also: nearly all actives have a fitted effect of over 35% in size
Conditions: CellTox Green fluorescence; series mostly up to 76.8 µM
Excerpt: National Center for Advancing Translational Sciences [NCATS]
NIH Chemical Genomics Center [NCGC]
U.S. Environmental Protection Agency [EPA]
National Institutes of Environmental Health Sciences [NIEHS]
National Toxicology Program [NTP]
Cell-based models are critical for drug discovery. Determining the natural cytotoxic effects resulting from test compounds is an essential research activity. A CellTox Green Cytotoxicity Assay to monitor cytotoxicity in real time of continues cell culture during 40 hours of the compound treatment was used to screen Tox21 10K library compounds in Hek293 cells. CellTox Green Cytotoxicity Assay is a nonlytic, homogeneous, biofluorescent method to measure cytotoxicity in cell culture after experimental manipulation. The assay system uses a proprietary asymmetric cyanine dye that is excluded from viable cells but preferentially stains the dead cell's DNA. […] Viable cells produce no appreciable increases in fluorescence. Therefore, the fluorescence signal produced by the binding interaction with dead cell DNA is proportional to cytotoxicity.
The mixture of Hek293 cell suspension and reagents were dispensed at 600cells/6 ul/well in 1536-well tissue culture treated black solid bottom plates using a Multidrop dispenser. After the assay plates were incubated at a 37 C/5% CO2 incubator for 5 hours, 23 nL of compounds dissolved in DMSO, positive and negative controls was transferred to the assay plate by a pintool work station. The plates were incubated at 37 C for 40 hours. The fluorescence intensity were measured at 0h, 8h, 16h, 24h, 32h and 40h time points using ViewLux plate reader during compound treatment.

**Q.** For `CCCN1CCCC[C@H]1C(=O)Nc1c(C)cccc1C`, which Potency is on record?
**A.** inactive

**Q.** Which Potency does the source give for `CC(=O)OCC(CCn1cnc2cnc(N)nc21)COC(C)=O` here?
**A.** inactive

**Q.** With `CCOC(=O)c1ccc(C)cc1` as the molecule, how does the Potency read?
**A.** inactive

**Q.** Which Potency does the source give for `Cn1c(N)c(N=O)c(=O)n(C)c1=O` here?
**A.** inactive

**Q.** Which Potency does the source give for `O=C1OC(=O)C2CCCCC12` (stereo not given) here?
**A.** inactive

**Q.** For `CCS(=O)(=O)c1ccc(OC)c(C(=O)OC)c1`, which Potency is on record?
**A.** inactive

**Q.** With `CC(C)CNCC(C)C` as the molecule, how does the Potency read?
**A.** inactive

**Q.** Which Potency does the source give for `C=COCC1CCC(CO)CC1` (stereo not given) here?
**A.** inactive

**Q.** Which Potency does the source give for `CC(C)c1cc2c(cc1S(=O)(=O)O)[C@@]1(C)CCC[C@@](C)(C(=O)O)[C@@H]1CC2` here?
**A.** inactive

**Q.** With `CC/C=C\CCOC(C)=O` as the molecule, how does the Potency read?
**A.** inactive

**Q.** With `COc1c(N2C[C@@H]3CCCN[C@@H]3C2)c(F)cc2c(=O)c(C(=O)O)cn(C3CC3)c12` as the molecule, how does the Potency read?
**A.** inactive

**Q.** With `Cc1ccc(Cl)cc1Cl` as the molecule, how does the Potency read?
**A.** inactive

**Q.** For `CC(C)NCCCC1(C(N)=O)c2ccccc2-c2ccccc21`, which Potency is on record?
**A.** inactive

**Q.** With `CN1CC(=O)NC1=N` as the molecule, how does the Potency read?
**A.** inactive

**Q.** Which Potency does the source give for `C[N+](C)(C)CC(O)CC(=O)[O-]` (stereo not given) here?
**A.** inactive

**Q.** For `COC(=O)C1=C(C)NC(C)=C(C(=O)OC)C1c1ccccc1[N+](=O)[O-]`, which Potency is on record?
**A.** inactive

**Q.** For `Oc1ccc(C2CNCCc3c2cc(O)c(O)c3Cl)cc1` (stereo not given), which Potency is on record?
**A.** inactive

**Q.** For `CCOC(=O)Nc1ccc(NCc2ccc(F)cc2)nc1N`, which Potency is on record?
**A.** inactive

**Q.** Which Potency does the source give for `CN(C(=O)c1c(O)c2ccccc2n(C)c1=O)c1ccccc1` here?
**A.** inactive

**Q.** For `O=C(O)CCCc1ccccc1`, which Potency is on record?
**A.** inactive

**Q.** With `CC1=CC(C)C(C=O)CC1` (stereo not given) as the molecule, how does the Potency read?
**A.** inactive

**Q.** With `NC(=O)c1ccc([N+](=O)[O-])cc1` as the molecule, how does the Potency read?
**A.** inactive

**Q.** For `CC(C)(O)C(=O)c1ccccc1`, which Potency is on record?
**A.** inactive

**Q.** With `FC1(F)C(F)(F)C(F)(F)C2(F)C(F)(F)C(F)(F)C(F)(F)C(F)(F)C2(F)C1(F)F` (stereo not given) as the molecule, how does the Potency read?
**A.** inactive

**Q.** For `O=C(CCCN1CCC(O)(c2cccc(C(F)(F)F)c2)CC1)c1ccc(F)cc1`, which Potency is on record?
**A.** inactive

**Q.** Which Potency does the source give for `C[C@H](NC(CCc1ccccc1)C(=O)O)C(=O)N1CCC[C@H]1C(=O)O` (stereo not given in full) here?
**A.** inactive

**Q.** With `NC(=O)c1ccc(N)cc1` as the molecule, how does the Potency read?
**A.** inactive

**Q.** Which Potency does the source give for `COC(=O)c1c(Cl)c(Cl)c(C(=O)OC)c(Cl)c1Cl` here?
**A.** inactive

**Q.** With `C=CCCCCCCCCC=O` as the molecule, how does the Potency read?
**A.** inactive

**Q.** With `CCCCOCCOCCOCc1cc2c(cc1CCC)OCO2` as the molecule, how does the Potency read?
**A.** inactive

**Q.** For `CC(=O)CC(C)(C)C1CCCCC1`, which Potency is on record?
**A.** inactive

**Q.** For `O=C(O)Cc1ccc(CCNS(=O)(=O)c2ccc(Cl)cc2)cc1`, which Potency is on record?
**A.** inactive

**Q.** Which Potency does the source give for `COC(C)(C)CCCC(C)CC=O` (stereo not given) here?
**A.** inactive

**Q.** Which Potency does the source give for `CCCCCSCCCCC` here?
**A.** inactive

**Q.** With `CC(C)CCCC(C)N` (stereo not given) as the molecule, how does the Potency read?
**A.** inactive

**Q.** For `O=C1CCCCCCCCCCCN1`, which Potency is on record?
**A.** inactive

**Q.** With `Cc1cc(O)cc2c1O[C@](C)(CCC[C@H](C)CCC[C@H](C)CCCC(C)C)CC2` as the molecule, how does the Potency read?
**A.** inactive

**Q.** With `CCc1cccc2c(CCO)c[nH]c12` as the molecule, how does the Potency read?
**A.** inactive

**Q.** For `Nc1ccc(S(=O)(=O)Nc2ccnn2-c2ccccc2)cc1`, which activity change is on record?
**A.** 2.29% [at 15.8 µM, hits give high values] (inactive)

**Q.** For `CCOC(=O)C(=O)OCC`, which Potency is on record?
**A.** inactive
